About 79,000 compounds went through this panel and 15% of them were active in at least one assay; those are over-represented in the sample as a whole. Unmarked numbers belong to inactive results. Activity calls are given as the source filed them. Rule as the data show it: active = growth inhibition above about 70%; inactive = the rest.
Assay: NCI Yeast Anticancer Drug Screen. Data for the wt2 strain (AID 169);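 also: 0% = growth of vehicle-treated yeast cultures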
Details: S. cerevisiae wt2 strain growth inhibition, hits give high values
Experimental: Growth inhibition of yeast strains with defined genetic alterations is measured as a screen for potential anti-cancer activity. Selected strains with alterations in DNA damage repair or cell cycle control were exposed to compounds and growth inhibition was measured relative to vehicle treated controls. The strain used in this assay is wt2

| Structure (SMILES) | growth inhibition (at 1.2 µM) [%] | growth inhibition (at 3.7 µM) [%] | growth inhibition (at 11.0 µM) [%] | growth inhibition (at 33.0 µM) | growth inhibition (at 100.0 µM) |
| --- | --- | --- | --- | --- | --- |
| [O-][n+]1c2cccc(O)c2[n+]([O-])c2cccc(O)c21 | 2 | 5 | 11 | 12% | 24% |
| CN(N=O)C(=O)NNC(=O)N(C)N=O | -3 | -2 | 1 | 16% | 49% |
| O=C1NC(=S)NC(=O)C1=C/C=C/c1ccccc1 | -15 | -3 | 2 | 46% | 98% (active) |
| CNCC(O)c1ccc(O)c(O)c1.[Pt].c1ccc([PH+](c2ccccc2)c2ccccc2)cc1.c1ccc([PH+](c2ccccc2)c2ccccc2)cc1 | -2 | -2 | 8 | 98% (active) | 98% (active) |
| CC[PH+](CC)CC.CC[PH+](CC)CC.[Au] | -13 | -9 | 21 | 98% (active) | 99% (active) |
| Oc1ccc(Cl)cc1Cc1ccccc1 | -53 | -16 | 54 | 98% (active) | 98% (active) |
| Nc1nc(N)c2c(Cl)c(CNc3ccc(C(=O)NC(CC(=O)O)C(=O)O)cc3)ccc2n1 (stereo not given) | -42 | -44 | -42 | -1% | 28% |
| CC1=C2C(=C[C@@](C)(CO)[C@@H]2O)C(=O)[C@](C)(O)C12CC2 | -2 | 0 | 0 | 0% | 1% |

Source: PubChem BioAssay (NCI)
